Data on four sequences can be found in article PMC11006913.

What all share (test): PBM; 200 nM protein, PBS
What all share (settings): dsDNA, one strand shown

The target in assay [1] is HESX1 (Homo sapiens, UniProt Q9UBX0 95-180, R165K).
The target of assay [2] is SHOX (Homo sapiens, UniProt O15266 103-189).
A further assay has as its target ALX4 (Homo sapiens, UniProt Q9H161 200-286, Q225E).
Assay [3] deals with HESX1 (Homo sapiens, UniProt Q9UBX0 95-180).
Another assay concerns the target MSX2 (Homo sapiens, UniProt P35548 130-214, R199I).
Assay [4] concerns the target ALX1 (Homo sapiens, UniProt Q15699 118-204, L144V).
The target in assay [5] is ALX3 (Homo sapiens, UniProt O95076 139-225, N203Q).
For assay [6], the target named is SHOX (Homo sapiens, UniProt O15266 103-189, R173C).
The target in assay [7] is ALX1 (Homo sapiens, UniProt Q15699 118-204, L144R).
In assay [8] the target is ALX3 (Homo sapiens, UniProt O95076 139-225).
Assay [9] concerns the target PROP1 (Homo sapiens, UniProt O75360 56-141).
The target of assay [10] is HESX1 (Homo sapiens, UniProt Q9UBX0 95-180, R109Q).
Assay [11] concerns the target PROP1 (Homo sapiens, UniProt O75360 56-141, R99H).
Assay [12] concerns the target ALX3 (Homo sapiens, UniProt O95076 139-225, L168Q).
Assay [13] has as its target HESX1 (Homo sapiens, UniProt Q9UBX0 95-180, P111T).
The target of assay [14] is ALX3 (Homo sapiens, UniProt O95076 139-225, L168V).
Assay [15] addresses PROP1 (Homo sapiens, UniProt O75360 56-141, F88S).
The target of assay [16] is HESX1 (Homo sapiens, UniProt Q9UBX0 95-180, F115L).
Assay [17] concerns the target ALX1 (Homo sapiens, UniProt Q15699 118-204).
Assay [18] deals with ALX3 (Homo sapiens, UniProt O95076 139-225, N203S).
Sequence of ALX3 (Homo sapiens, UniProt O95076 139-225, N203S) (O95076 139-225 N203S): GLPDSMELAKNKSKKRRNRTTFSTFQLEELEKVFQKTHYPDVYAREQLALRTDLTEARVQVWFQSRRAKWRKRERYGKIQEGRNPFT

Sequence of ALX1 (Homo sapiens, UniProt Q15699 118-204, L144R) (Q15699 118-204 L144R): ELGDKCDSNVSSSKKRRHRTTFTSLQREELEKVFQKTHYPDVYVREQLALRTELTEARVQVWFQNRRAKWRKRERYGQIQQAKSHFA
Sequence of ALX3 (Homo sapiens, UniProt O95076 139-225, L168V) (O95076 139-225 L168V): as the sequence (O95076 139-225 N203S) above, with L30V, S65N counted along it
Sequence of SHOX (Homo sapiens, UniProt O15266 103-189, R173C) (O15266 103-189 R173C): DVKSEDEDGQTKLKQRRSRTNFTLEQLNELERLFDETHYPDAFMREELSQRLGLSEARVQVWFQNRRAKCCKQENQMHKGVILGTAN
Sequence of HESX1 (Homo sapiens, UniProt Q9UBX0 95-180, R165K) (Q9UBX0 95-180 R165K): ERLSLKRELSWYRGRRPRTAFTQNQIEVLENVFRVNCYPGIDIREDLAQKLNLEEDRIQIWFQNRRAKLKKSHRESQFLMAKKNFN
Sequence of ALX4 (Q9H161 200-286 Q225E): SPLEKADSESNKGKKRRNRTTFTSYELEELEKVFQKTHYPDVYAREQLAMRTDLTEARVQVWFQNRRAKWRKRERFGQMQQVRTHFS
Sequence of HESX1 (Homo sapiens, UniProt Q9UBX0 95-180) (Q9UBX0 95-180): as the sequence (Q9UBX0 95-180 R165K) above, with K71R counted along it
Sequence of HESX1 (Homo sapiens, UniProt Q9UBX0 95-180, R109Q) (Q9UBX0 95-180 R109Q): as the sequence (Q9UBX0 95-180 R165K) above, with R15Q, K71R counted along it
Sequence of MSX2 (P35548 130-214 R199I): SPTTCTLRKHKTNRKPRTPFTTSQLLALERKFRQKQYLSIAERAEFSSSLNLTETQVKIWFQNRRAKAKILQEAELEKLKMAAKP
Sequence of ALX1 (Homo sapiens, UniProt Q15699 118-204, L144V) (Q15699 118-204 L144V): as the sequence (Q15699 118-204 L144R) above, with R27V counted along it
Sequence of PROP1 (Homo sapiens, UniProt O75360 56-141, R99H) (O75360 56-141 R99H): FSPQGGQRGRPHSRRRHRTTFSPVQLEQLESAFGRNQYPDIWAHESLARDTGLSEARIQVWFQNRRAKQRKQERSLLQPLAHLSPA
Sequence of ALX3 (Homo sapiens, UniProt O95076 139-225) (O95076 139-225): as the sequence (O95076 139-225 N203S) above, with S65N counted along it
Sequence of SHOX (Homo sapiens, UniProt O15266 103-189) (O15266 103-189): as the sequence (O15266 103-189 R173C) above, with C71R counted along it
Sequence of ALX3 (Homo sapiens, UniProt O95076 139-225, L168Q) (O95076 139-225 L168Q): as the sequence (O95076 139-225 N203S) above, with L30Q, S65N counted along it
Sequence of PROP1 (Homo sapiens, UniProt O75360 56-141) (O75360 56-141): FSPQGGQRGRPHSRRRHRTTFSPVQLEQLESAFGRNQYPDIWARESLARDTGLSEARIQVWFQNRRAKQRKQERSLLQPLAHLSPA
Sequence of ALX3 (Homo sapiens, UniProt O95076 139-225, N203Q) (O95076 139-225 N203Q): as the sequence (O95076 139-225 N203S) above, with S65Q counted along it
Sequence of HESX1 (Homo sapiens, UniProt Q9UBX0 95-180, P111T) (Q9UBX0 95-180 P111T): as the sequence (Q9UBX0 95-180 R165K) above, with P17T, K71R counted along it
Sequence of HESX1 (Homo sapiens, UniProt Q9UBX0 95-180, F115L) (Q9UBX0 95-180 F115L): as the sequence (Q9UBX0 95-180 R165K) above, with F21L, K71R counted along it
Sequence of ALX1 (Homo sapiens, UniProt Q15699 118-204) (Q15699 118-204): as the sequence (Q15699 118-204 L144R) above, with R27L counted along it
Sequence of PROP1 (Homo sapiens, UniProt O75360 56-141, F88S) (O75360 56-141 F88S): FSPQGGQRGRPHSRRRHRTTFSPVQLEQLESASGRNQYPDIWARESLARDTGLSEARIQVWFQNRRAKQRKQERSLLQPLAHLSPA

Regarding GCTAATTA, the binding signal was 13.8 upbm affinity estimate (log intensity, higher = more binding, comparable within an allelic series) with HESX1 [1]; 13.5 upbm affinity estimate (log intensity, higher = more binding, comparable within an allelic series) in the assay with SHOX [2]; 14.4 upbm affinity estimate (log intensity, higher = more binding, comparable within an allelic series) with ALX4; 13.6 upbm affinity estimate (log intensity, higher = more binding, comparable within an allelic series) with HESX1 [3]; 13.5 upbm affinity estimate (log intensity, higher = more binding, comparable within an allelic series) with MSX2; 12.4 upbm affinity estimate (log intensity, higher = more binding, comparable within an allelic series) with ALX1 [4]. The binding signal with ALX3 [5] was 8.53 upbm affinity estimate (log intensity, higher = more binding, comparable within an allelic series); in the assay with SHOX [6], 10.9 upbm affinity estimate (log intensity, higher = more binding, comparable within an allelic series); in the assay with ALX1 [7] it was 12 upbm affinity estimate (log intensity, higher = more binding, comparable within an allelic series); in the assay with ALX3 [8] it was 13 upbm affinity estimate (log intensity, higher = more binding, comparable within an allelic series); in the assay with PROP1 [9], 12.1 upbm affinity estimate (log intensity, higher = more binding, comparable within an allelic series); with HESX1 [10], 10.5 upbm affinity estimate (log intensity, higher = more binding, comparable within an allelic series). For the same sequence, the binding signal in the assay with PROP1 [11] is 12.3 upbm affinity estimate (log intensity, higher = more binding, comparable within an allelic series); in the assay with ALX3 [12], 11.4 upbm affinity estimate (log intensity, higher = more binding, comparable within an allelic series); with HESX1 [13] it was 12.4 upbm affinity estimate (log intensity, higher = more binding, comparable within an allelic series); with ALX3 [14], 11.2 upbm affinity estimate (log intensity, higher = more binding, comparable within an allelic series); in the assay with PROP1 [15], 8.03 upbm affinity estimate (log intensity, higher = more binding, comparable within an allelic series); with HESX1 [16], 8.29 upbm affinity estimate (log intensity, higher = more binding, comparable within an allelic series). For the same sequence, the binding signal with ALX1 [17] was 13.1 upbm affinity estimate (log intensity, higher = more binding, comparable within an allelic series); with ALX3 [18], 8.71 upbm affinity estimate (log intensity, higher = more binding, comparable within an allelic series).

In the case of ATAATTAC, the binding signal was 12.6 upbm affinity estimate (log intensity, higher = more binding, comparable within an allelic series) with HESX1 [1]; 12 upbm affinity estimate (log intensity, higher = more binding, comparable within an allelic series) with SHOX [2]; 13.4 upbm affinity estimate (log intensity, higher = more binding, comparable within an allelic series) with ALX4; 12.6 upbm affinity estimate (log intensity, higher = more binding, comparable within an allelic series) with HESX1 [3]; 13.1 upbm affinity estimate (log intensity, higher = more binding, comparable within an allelic series) in the assay with MSX2; 11.8 upbm affinity estimate (log intensity, higher = more binding, comparable within an allelic series) with ALX1 [4]. Moreover, the binding signal with ALX3 [5] was 8.56 upbm affinity estimate (log intensity, higher = more binding, comparable within an allelic series); in the assay with SHOX [6], 9.76 upbm affinity estimate (log intensity, higher = more binding, comparable within an allelic series); in the assay with ALX1 [7] it was 11.5 upbm affinity estimate (log intensity, higher = more binding, comparable within an allelic series); with ALX3 [8], 12.5 upbm affinity estimate (log intensity, higher = more binding, comparable within an allelic series); with PROP1 [9] it was 11.6 upbm affinity estimate (log intensity, higher = more binding, comparable within an allelic series); in the assay with HESX1 [10] it was 9.02 upbm affinity estimate (log intensity, higher = more binding, comparable within an allelic series). Moreover, the binding signal in the assay with PROP1 [11] was 11.4 upbm affinity estimate (log intensity, higher = more binding, comparable within an allelic series); with ALX3 [12], 10.7 upbm affinity estimate (log intensity, higher = more binding, comparable within an allelic series); in the assay with HESX1 [13], 11.1 upbm affinity estimate (log intensity, higher = more binding, comparable within an allelic series); in the assay with ALX3 [14] it was 10.3 upbm affinity estimate (log intensity, higher = more binding, comparable within an allelic series); with PROP1 [15] it was 7.95 upbm affinity estimate (log intensity, higher = more binding, comparable within an allelic series); with HESX1 [16], 7.97 upbm affinity estimate (log intensity, higher = more binding, comparable within an allelic series). The binding signal with ALX1 [17] is 12.5 upbm affinity estimate (log intensity, higher = more binding, comparable within an allelic series); with ALX3 [18], 8.66 upbm affinity estimate (log intensity, higher = more binding, comparable within an allelic series).

Consider CTTAATTA, for which the binding signal in the assay with HESX1 [1] is 13.6 upbm affinity estimate (log intensity, higher = more binding, comparable within an allelic series); with SHOX [2] it was 13.2 upbm affinity estimate (log intensity, higher = more binding, comparable within an allelic series); in the assay with ALX4, 14.3 upbm affinity estimate (log intensity, higher = more binding, comparable within an allelic series); in the assay with HESX1 [3], 13.4 upbm affinity estimate (log intensity, higher = more binding, comparable within an allelic series); in the assay with MSX2, 13.1 upbm affinity estimate (log intensity, higher = more binding, comparable within an allelic series); in the assay with ALX1 [4] it was 12.3 upbm affinity estimate (log intensity, higher = more binding, comparable within an allelic series). Also, the binding signal with ALX3 [5] is 8.7 upbm affinity estimate (log intensity, higher = more binding, comparable within an allelic series); in the assay with SHOX [6] it was 10.8 upbm affinity estimate (log intensity, higher = more binding, comparable within an allelic series); with ALX1 [7], 11.9 upbm affinity estimate (log intensity, higher = more binding, comparable within an allelic series); with ALX3 [8], 12.9 upbm affinity estimate (log intensity, higher = more binding, comparable within an allelic series); in the assay with PROP1 [9], 12.1 upbm affinity estimate (log intensity, higher = more binding, comparable within an allelic series); with HESX1 [10], 10.5 upbm affinity estimate (log intensity, higher = more binding, comparable within an allelic series). Further, the binding signal with PROP1 [11] is 12.1 upbm affinity estimate (log intensity, higher = more binding, comparable within an allelic series); with ALX3 [12], 11.4 upbm affinity estimate (log intensity, higher = more binding, comparable within an allelic series); with HESX1 [13] it was 12.3 upbm affinity estimate (log intensity, higher = more binding, comparable within an allelic series); with ALX3 [14], 11.1 upbm affinity estimate (log intensity, higher = more binding, comparable within an allelic series); with PROP1 [15] it was 8.21 upbm affinity estimate (log intensity, higher = more binding, comparable within an allelic series); with HESX1 [16] it was 8.38 upbm affinity estimate (log intensity, higher = more binding, comparable within an allelic series). Also, the binding signal was 12.9 upbm affinity estimate (log intensity, higher = more binding, comparable within an allelic series) in the assay with ALX1 [17] and 8.85 upbm affinity estimate (log intensity, higher = more binding, comparable within an allelic series) with ALX3 [18].

On to ATAATTAT, for which the binding signal with HESX1 [1] was 12.8 upbm affinity estimate (log intensity, higher = more binding, comparable within an allelic series); in the assay with SHOX [2], 12.1 upbm affinity estimate (log intensity, higher = more binding, comparable within an allelic series); with ALX4, 13.7 upbm affinity estimate (log intensity, higher = more binding, comparable within an allelic series); with HESX1 [3] it was 12.8 upbm affinity estimate (log intensity, higher = more binding, comparable within an allelic series); with MSX2 it was 12.9 upbm affinity estimate (log intensity, higher = more binding, comparable within an allelic series); with ALX1 [4], 11.9 upbm affinity estimate (log intensity, higher = more binding, comparable within an allelic series). Further, the binding signal with ALX3 [5] was 8.72 upbm affinity estimate (log intensity, higher = more binding, comparable within an allelic series); in the assay with SHOX [6], 9.85 upbm affinity estimate (log intensity, higher = more binding, comparable within an allelic series); with ALX1 [7], 11.6 upbm affinity estimate (log intensity, higher = more binding, comparable within an allelic series); with ALX3 [8], 12.7 upbm affinity estimate (log intensity, higher = more binding, comparable within an allelic series); with PROP1 [9], 11.8 upbm affinity estimate (log intensity, higher = more binding, comparable within an allelic series); with HESX1 [10], 9.01 upbm affinity estimate (log intensity, higher = more binding, comparable within an allelic series). In addition, the binding signal with PROP1 [11] was 11.5 upbm affinity estimate (log intensity, higher = more binding, comparable within an allelic series); in the assay with ALX3 [12], 10.8 upbm affinity estimate (log intensity, higher = more binding, comparable within an allelic series); in the assay with HESX1 [13], 11.2 upbm affinity estimate (log intensity, higher = more binding, comparable within an allelic series); with ALX3 [14], 10.4 upbm affinity estimate (log intensity, higher = more binding, comparable within an allelic series); with PROP1 [15] it was 8.04 upbm affinity estimate (log intensity, higher = more binding, comparable within an allelic series); in the assay with HESX1 [16] it was 7.94 upbm affinity estimate (log intensity, higher = more binding, comparable within an allelic series). The binding signal was 12.5 upbm affinity estimate (log intensity, higher = more binding, comparable within an allelic series) in the assay with ALX1 [17] and 8.79 upbm affinity estimate (log intensity, higher = more binding, comparable within an allelic series) with ALX3 [18].
